Results reported in PMC5540273 (PLoS ONE, 2017).

Legend:
Conditions in all cases: concentration: 1 μM, replicates: in singlicate; n = 1
[1] = system: T1, JNK1
T1 construct: gene MAPK8

[2] = system: T2, JNK2
T2 construct: gene MAPK9

[3] = system: T3, JNK3
T3 construct: gene MAPK10

[4] = system: KIT-autoinhibited
[5] = system: KIT
[6] = system: LATS1
[7] = system: LATS2
[8] = system: LCK
[9] = system: LIMK1
[10] = system: LIMK2
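Also: KINOMEscan kinase panel screen.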

Row | SMILES | %Inh [1] [%] | %Inh [2] [%] | %Inh [3] [%] | %Inh [4] [%] | %Inh [5] [%] | %Inh [6] [%] | %Inh [7] [%] | %Inh [8] [%] | %Inh [9] [%] | %Inh [10] [%]
1 | Fc1ccc(-c2ncn(CCCNCc3ccccc3)c2-c2ccncc2)cc1 | 34 | 48 | 57 | 4 | 19 | 30 | 34 | 40 | 10 | 7
2 | CS(=O)(=O)CCNCc1ccc(-c2ccc3ncnc(Nc4ccc(OCc5ccccc5)c(Cl)c4)c3c2)o1.Cl [GW574783] | 18 | 4 | 0 | 0 | 10 | 0 | 11 | 30 | 0 | 1
3 | Oc1ccc2ncnc(Nc3ccc(OCc4ccccc4)cc3)c2c1 [GI262866] | 0 | 0 | 0 | 0 | 48 | 0 | 0 | 2 | 0 | 4
4 | Cc1cccc(-c2nc(Nc3ccc4[nH]nnc4c3)c3ccccc3n2)n1 [GW867587] | 0 | 0 | 0 | 0 | 0 | 0 | 0 | 7 | 0 | 0
5 | O=C(Nc1n[nH]c2nc(-c3ccco3)c(Br)cc12)c1ccc(CN2CCCC2)cc1.O=C(O)[C@H](O)[C@@H](O)C(=O)O [SB-742352] | 0 | 0 | 0 | 0 | 99.2 | 0 | 0 | 47 | 26 | 0
6 | Cc1ccc(C)c(NC(=O)NCCNc2ccnc(Nc3ccc(F)cc3)n2)c1 [GSK1379878] | 13 | 13 | 2 | 0 | 0 | 0 | 0 | 3 | 0 | 0
7 | CSc1nn2c(=O)cc(N3CCOCC3)nc2n1Cc1cccc(Cl)c1Cl [GSK2347225] | 11 | 26 | 10 | 0 | 23 | 9 | 9 | 31 | 11 | 19
8 | Fc1ccc(Nc2nccc(-c3c(-c4ccc(Cl)cc4)nn4ncccc34)n2)cc1F [GW829058] | 40 | 63 | 56 | 12 | 38 | 11 | 19 | 11 | 0 | 7
9 | COc1cc2ncnc(Nc3ccc(OCc4ccccc4Br)c(Cl)c3)c2cc1OC.Cl [GI261590] | 15 | 10 | 0 | 0 | 3 | 8 | 3 | 57 | 0 | 3
10 | C[C@H]1CC[C@@H](C(=O)Nc2ccccc2)CN1c1cc(-c2ccc3c(N)n[nH]c3c2)nc(N)n1 [GSK2283293] | 5 | 25 | 1 | 16 | 1 | 0 | 9 | 5 | 0 | 0
11 | CCC(CC)(CC)n1cnc2c(N)ncnc21 [SKF-97620] | 29 | 24 | 4 | 0 | 0 | 24 | 0 | 14 | 10 | 0
12 | Clc1cccc(-c2nc(Nc3ccncc3)c3ccccc3n2)c1 [GW873004] | 0 | 0 | 0 | 1 | 10 | 14 | 0 | 31 | 54 | 12
13 | COc1ccc(-c2oc3ncnc(N)c3c2-c2ccc(OC)cc2)cc1 [SB-589132] | 30 | 10 | 0 | 29 | 49 | 100 | 0 | 54 | 24 | 8
14 | Nc1n[nH]c2nnc(-c3ccccc3)cc12 [SB-517389] | 27 | 5 | 0 | 0 | 1 | 0 | 0 | 0 | 19 | 3
15 | CN1c2ccc(-c3ccc(C(=O)NCCO)cc3)cc2-c2[nH]ncc2S1(=O)=O | 14 | 1 | 0 | 17 | 17 | 0 | 11 | 28 | 17 | 7
16 | COc1ccc(Nc2nccc(N3CCC(NC(=O)c4cccc(NC(C)=O)c4)C3)n2)cc1 (stereo not shown) [GSK1379732] | 16 | 23 | 26 | 0 | 7 | 0 | 9 | 9 | 0 | 0

Row | SMILES | %Inh [1] [%] | %Inh [2] [%] | %Inh [3] [%] | %Inh [4] [%] | %Inh [5] [%] | %Inh [6] [%] | %Inh [7] [%] | %Inh [8] [%] | %Inh [9] [%] | %Inh [10] [%]
17 | OCCOCCn1ccc2ncnc(Nc3ccc(Oc4cccc(Cl)c4)c(Cl)c3)c21 | 0 | 0 | 0 | 0 | 0 | 0 | 0 | 41 | 0 | 0
18 | O=C(NCCCN1CCCC1=O)c1cnc(NCc2cc(Cl)ccc2Cl)nc1NC1CCNCC1 | 0 | 0 | 0 | 0 | 0 | 0 | 29 | 15 | 0 | 0
19 | c1ccc(-c2ccc3c(-c4ccnc(Nc5ccc6c(c5)OCCO6)n4)cnn3n2)cc1 [GW818941] | 28 | 4 | 8 | 0 | 10 | 11 | 0 | 22 | 27 | 0
20 | O=C(c1ccc(-c2cc(-c3c[nH]nc3-c3ccccn3)ccn2)cc1)N1CCCC1 [GW792479] | 27 | 0 | 0 | 0 | 11 | 0 | 0 | 3 | 0 | 0
21 | Cl.c1ccc(Cn2ccc3cc(Nc4ncnc5ccccc45)ccc32)cc1 [GW275568] | 0 | 23 | 16 | 0 | 41 | 0 | 22 | 41 | 8 | 15
22 | N#Cc1ccc(Oc2ccc(Nc3ncnc4cc[nH]c34)cc2Cl)cc1 | 58 | 9 | 20 | 3 | 31 | 22 | 23 | 0 | 13 | 0
23 | CC(=O)Nc1n[nH]c2ncc(-c3ccccc3)cc12 [SB-548492] | 40 | 17 | 17 | 21 | 67 | 14 | 4 | 30 | 0 | 45
24 | CNc1nccc(-c2c(-c3ccc(F)cc3)ncn2CCCN2CCOCC2)n1 [SB-222516] | 12 | 0 | 0 | 4 | 2 | 0 | 0 | 1 | 11 | 95.2
25 | FC(F)(F)c1ccc(-c2cc(-c3c[nH]nc3-c3ccccn3)ccn2)cc1 [GW599550] | 0 | 5 | 0 | 0 | 26 | 0 | 40 | 25 | 7 | 0
26 | Cn1ccc2ncnc(Oc3ccc(NC(=O)Nc4cccnc4)c(Cl)c3)c21 | 0 | 0 | 0 | 0 | 98.7 | 23 | 0 | 0 | 0 | 0
27 | CCn1c(-c2ccncc2)nc2cnccc21 [SB-735216] | 23 | 11 | 17 | 10 | 0 | 17 | 9 | 0 | 12 | 0
28 | CCCc1ccc(S(=O)(=O)NC2CCN(c3ccnc(Nc4ccc(OC)cc4)n3)C2)cc1 (stereo not shown) [GSK1379737] | 20 | 21 | 0 | 0 | 37 | 0 | 0 | 16 | 0 | 100
29 | Cc1cc(N2CCC(NS(=O)(=O)c3ccc(F)cc3)CC2)nc(Nc2cccc(C#N)c2)n1.O=C(O)C(F)(F)F [GSK1653537] | 16 | 17 | 0 | 0 | 0 | 0 | 0 | 10 | 0 | 0
30 | C[C@@H]1CCN(C(=O)CO)C[C@@H]1N(C)c1ncnc2[nH]ccc12 | 19 | 0 | 0 | 0 | 12 | 0 | 16 | 20 | 0 | 8
31 | CC(C)(C)c1ccc(-n2cnc3c(N)ncnc32)cc1 [SKF-97263] | 21 | 3 | 1 | 1 | 38 | 0 | 18 | 8 | 8 | 0
